# In PubChem BioAssay AID624404 (Broad Institute, 2012):
# Hit rate of the full screen: of about 1,800 compounds, about 710 (39%) were called active. About 28% were inconclusive and are not listed. These entries were drawn from the full list. Results with a measured potency or affinity are listed apart. Unmarked numbers belong to inactive results.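 Rule for the calls: active = luciferase signal rise whose fitted curve crosses a set activity limit at or below the top valid tested dose; inconclusive = flat fit with 30 to 70% rise, or poor fit; inactive = signal falling, flat within 30%, or crossing above top dose.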
# Experiment: reporter signal increase, D54 LucT cells – cell-based, luminescence, cherry pick, counter-screen for N-linked glycosylation inhibitor project, dose response (AID 624404);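 note: 0% = median neutral control signal and 100% = twice that signal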
# Settings: D54 LucT luciferase reporter counterscreen, 24 h; series mostly up to 19.5 µM; activity increase (luciferase signal): at the top concentration
row,SMILES,activity increase (luciferase signal) [%]
1,O=S(=O)(Nc1cccc2cccnc12)c1ccc(S(=O)(=O)N2CCCC2)cc1,-5.43
2,COc1ccc2nc3c(cc2c1)c(NC(=O)CC(C)C)nn3CC(C)C,-23.4
3,O=C(Nc1c2ccccc2nc2ccccc12)C(Cl)(Cl)Cl,41.3
4,CN1CC(=O)N2C(c3ccc(Cl)cc3)c3[nH]c4ccccc4c3C[C@H]2C1=O (some centres undefined),11.1
5,COc1ccc(Cn2c(=O)c3[nH]cnc3n(-c3ccccc3C)c2=O)cc1,14.1
6,Cc1cc(-n2c(SCC(=O)NCCC3=CCCCC3)nc3n[nH]c(C)c3c2=N)ccc1Cl,12.7
7,CCN(CC)CCCNC(=O)CSc1c2c(nc3cc(Cl)ccc13)CCCC2,-21.6
8,CCOC(=O)c1[nH]c2ccc(F)cc2c1NC(=O)C(C)N1CCc2cc(OC)c(OC)cc2C1 (centres undefined),17.3
9,CCN(CC)c1ccc(NC(=O)CC2Oc3ccccc3NC2=O)c(C)c1 (centres undefined),13.1
10,COc1ccc(C2C3=C(COC3=O)Oc3cc4c(cc32)OCO4)cc1OC (centres undefined),39.7
11,COc1cc(NC(=O)NCc2ccco2)ccc1-c1ccc(NC(=O)NCc2ccco2)cc1OC,-17.9
12,Cc1ccc(C)c(NC(=O)Cn2nnc(C(=O)NCc3ccco3)c2N)c1,50
13,C=CCOc1ccccc1C(=O)/C=C1/C(=O)Nc2ccccc21,39.7
14,c1cnc2nc3c4ccccc4c4ccccc4c3nc2c1,14
15,Cc1ccc(C(C)C)c(OCc2nnc(SCC(=O)Nc3ncc(C)s3)n2C)c1,-52.9
16,CCn1c(SCC(=O)Nc2ccc(C(C)=O)cc2)nc2c([nH]c3ccccc32)c1=O,-9.93
17,COc1ccc(-c2nnc(SCC(=O)Nc3ncc(C)s3)n2-c2ccccc2)cc1OC,-24.2
18,Cc1cc(C)c(NC(=O)CSc2nc(COc3ccccc3)nc3ccccc23)c(C)c1,27.5
19,COc1ccc2c(c1)c1ccc3c(c1n2C)C(=O)C=CC3=O,7.43
20,CC1(C(=O)NCc2ccc(F)c(F)c2)Cc2c(-c3ccc4c(c3)OCO4)ccnc2O1 (centres undefined),17.7
21,O=C(N/N=C/c1cccc(Br)c1)c1ccc(N2CCCC2=O)cc1,60.1
22,CC(=O)/C=C/c1ccccc1Oc1c(F)c(F)nc(F)c1F,-19.5

row,SMILES,activity increase (luciferase signal) [%]
1,CC(=O)N1c2ccccc2C(=O)C1N(C)c1ccc(C)cc1 (centres undefined),11.4
2,COc1ccc(CCn2c(=N)c(C(=O)NCC3CCCO3)cc3c(=O)n4cccc(C)c4nc32)cc1 (centres undefined),-27.9
3,COc1ccc(CCn2c(=N)c(C(=O)NCCN3CCOCC3)cc3c(=O)n4cccc(C)c4nc32)cc1OC,8.4
4,COc1ccc(NC(=O)COC(=O)/C=C/C(=O)OCC(=O)Nc2ccc(OC)c(Cl)c2)cc1Cl,0.926
5,CCOc1ccc(Nc2nnc(SCc3nc4ccccc4c(=O)[nH]3)s2)cc1,4.11
6,CCOc1ccc(Nc2c3ccccc3nc3ccccc23)cc1,-45.8
7,Cn1cnc([N+](=O)[O-])c1S(=O)(=O)Oc1ccccc1,16.6
8,CCN1/C(=C/c2sc(-c3ccccc3C)c[n+]2C)Sc2ccccc21,-54.8
9,O=C(CC1Sc2ccccc2NC1=O)NNc1cccc(Cl)c1Cl (centres undefined),43.9
10,O=C(Cc1ccc(Cl)cc1)Nc1ccccc1N1CCN(C(=O)c2ccccc2)CC1,309
11,CCOC(=O)c1c(NC(C)=O)sc2c1CCC(C=O)=C2Sc1ccccc1,-5.28
12,CCOC(=O)c1c(NC(=O)CCl)sc(C(=O)N(CC)CC)c1C,-4.47
13,CNC(=O)COC(=O)c1ccccc1C(=O)c1ccc(Cl)c([N+](=O)[O-])c1,-9.98
14,COc1ccc([N+](=O)[O-])cc1NC(=O)CCN1CCN(CCO)CC1,29.9
15,CCOC(=O)c1ccc(-n2cccc2/C=C2\NC(=O)NC2=O)cc1,-16.1
16,CCc1ccc(Oc2coc3cc(OCC(=O)Nc4cc(C)ccc4C)ccc3c2=O)cc1,1.63
17,COc1cc(C2=NOC(C(=O)NCc3ccc(F)cc3)C2)cc(OC)c1OC (centres undefined),3.85
18,CN(C)S(=O)(=O)c1ccc(N2CCCC2)c(C(=O)Nc2nccs2)c1,32.4
19,COc1cc(Nc2c3c(nc4ccccc24)CCC3)cc(OC)c1OC,41.2
20,CCOC(=O)c1[nH]c(COC(=O)CCOc2ccccc2OC)c(C(=O)OCC)c1C,16
21,CCOC(=O)c1nnc(-c2ccc(C)cc2)nc1Sc1ccccc1Cl,-0.161
22,CCOC(=O)c1[nH]c(C)c(C(=O)OCC(=O)NC(C)c2ccc(F)cc2)c1C (centres undefined),3.88

row,SMILES,activity increase (luciferase signal) [%]
1,Cc1cc2c(=Cc3ccc(N(C)C)cc3)c3ccccc3n2[n+]1C,2.56
2,COc1cc(-c2nc3ccc(N4CCN(C)CC4)cc3[nH]2)cc(OC)c1OC,3.45
3,CC1Cc2ccccc2N1C(=O)CSc1nn2c(=O)c(C(C)(C)C)nnc2s1 (centres undefined),21.3
4,COc1ccc2c(-c3cc4ccc(OCc5ccc(F)cc5)cc4oc3=O)cc(=O)oc2c1,-17.7
5,C#CC(=O)CC1(CN(Cc2ccccc2)C(=O)OC(C)(C)C)CCCCC1,38.3
6,COc1ccc(Cl)cc1NC(=O)CN(C)CC(=O)Nc1cc(OC)c(OC)c(OC)c1,-4.41
7,CCC12CCC3c4ccc(O)cc4CCC3C1CC(O)C2O (centres undefined),42.4
8,O=C(c1cccc([N+](=O)[O-])c1)N1CCN(c2cccc(Cl)c2)CC1,1.66
9,c1ccc(-n2nnnc2-c2cccc3ccccc23)cc1,43.7
10,c1ccc(-c2n[nH]c(-c3ccccc3)c2-c2nc3ccccc3[nH]2)cc1,-18.4
11,COc1ccc(NC(=O)CSc2c3c(nc4ccccc24)CCCC3)c(OC)c1,-48.4
12,CN(C)c1ccc(-c2ccnc3c2CC(C)(C(=O)NCc2ccccc2)O3)cc1 (centres undefined),37
13,O=C(N/N=C/c1ccc2c(c1)OCO2)c1sc2cc(Cl)ccc2c1Cl,47.7
14,CCOC(=O)/C=C/C(=O)Nc1ccc(S(=O)(=O)N(C)c2ccccc2)cc1,12.7
15,COc1ccc(OC)c(/C=C/c2ccc3cccc(O)c3n2)c1,15.1
16,O=C(COc1ccc(/C=N/NC(=O)c2cc3ccccc3o2)cc1Cl)Nc1ccccc1,4.64
17,O=C(O)CCC/C=C\C[C@@H]1[C@@H](/C=C/[C@@H](O)COc2cccc(Cl)c2)[C@H](O)C[C@@H]1O,103
18,COc1cc2c(cc1OC)C(c1ccccc1)N(C(=O)CCl)CC2 (centres undefined),-85.1
19,CCOc1ccc(C2c3cc(OC)c(OC)cc3CC(=O)N2c2ccc(OC)cc2)cc1 (centres undefined),10.7
20,COc1ccc(CCn2c(=N)c(C(=O)NC3CCCC3)cc3c(=O)n4ccccc4nc32)cc1OC,-3.5
